From PubChem
12-LOX inh = Primary qHTS assay for inhibitors of human arachidonate 12S-lipoxygenase (ALOX12): Round 2; Potency, µM (doses to about 108 µM), inactives show at the highest dose activity change, negative = inhibition, usual class: inhibitors; hit rate 1.1% among 580,000; Polyunsaturated fatty acid lipoxygenase ALOX12 (Homo sapiens), P18054; AID 1671190, 2021; purified 12hLO, xylenol orange hydroperoxide absorbance; also: potency is read from the fitted curve at half-maximal effect
Target sequence (P18054 whole entry, looked up): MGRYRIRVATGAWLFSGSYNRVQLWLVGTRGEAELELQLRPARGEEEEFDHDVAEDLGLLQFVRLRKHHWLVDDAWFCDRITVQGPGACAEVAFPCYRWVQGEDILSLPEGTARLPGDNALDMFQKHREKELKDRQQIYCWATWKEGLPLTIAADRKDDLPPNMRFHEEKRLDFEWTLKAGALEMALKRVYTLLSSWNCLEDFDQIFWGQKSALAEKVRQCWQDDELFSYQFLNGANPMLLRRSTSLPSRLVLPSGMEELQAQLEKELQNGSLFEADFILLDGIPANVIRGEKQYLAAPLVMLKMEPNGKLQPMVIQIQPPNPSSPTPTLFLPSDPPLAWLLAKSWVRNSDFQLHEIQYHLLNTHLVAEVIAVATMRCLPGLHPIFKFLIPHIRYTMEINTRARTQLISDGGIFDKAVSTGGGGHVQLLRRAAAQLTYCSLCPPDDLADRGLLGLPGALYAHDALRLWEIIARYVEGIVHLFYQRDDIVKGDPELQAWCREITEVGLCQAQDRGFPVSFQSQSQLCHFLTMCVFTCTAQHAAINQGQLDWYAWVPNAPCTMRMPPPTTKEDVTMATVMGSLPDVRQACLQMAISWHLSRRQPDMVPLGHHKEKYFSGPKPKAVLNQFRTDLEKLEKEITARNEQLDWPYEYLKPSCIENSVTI
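Hydroperoxide product was detected by ferrous iron/xylenol orange as the 573 to 405 nm absorbance ratio. Arachidonic acid at 40 uM (final) was turned over for 30 min at room temperature by 150 nM human 12hLO, pH 7.0 Hepes buffer, after 15 min compound preincubation.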
HT1080 IDH1KD tx = qHTS for induction of synthetic lethality in tumor cells producing 2HG: qHTS for the HT-1080-IDH1KD cell line | HT-1080 IDH1 knockdown viability, ATP luminescence, 48 h | Potency, µM (doses to about 46.1 µM), without a hit: at the top dose activity, negative = toxicity, hits mostly cytotoxic | hit rate 2% among 360,000 | AID 686971, 2013;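 also: potency is read from the fitted curve at half-maximal effect; 0% = DMSO wells and -100% = cell-free medium wells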
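After a 2 h attachment period, IDH1KD HT-1080 cells took pin-transferred compound for 48 h at 37 °C; ATP-based luminescence after 10 min room-temperature reagent incubation reported viability.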
IL1B secr inh = qHTS for Inhibitors of Inflammasome Signaling: IL-1-beta AlphaLISA Primary Screen. THP-1 LPS/ATP IL-1B secretion, AlphaLISA, 16 h; active compounds read low. activity change, % at 57.5 µM. hit rate 4.7% among 360,000. AID 743279, 2014; in the data active = activity change below about -50%; inconclusive = mostly about -30% to -49%
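Secreted IL-1B measured by AlphaLISA bead assay after 16 h compound exposure of THP-1 cells; compounds (final up to 57.5 uM) added 1 h before LPS (250 ng/mL) and ATP (1.25 mM) stimulation; lower signal means less secretion.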
TDP1 cell noCPT = qHTS for Inhibitors of human tyrosyl-DNA phosphodiesterase 1 (TDP1): qHTS in cells in absence of CPT; DT40 Tdp1-/- hTDP1 cells, no CPT, ATP luminescence, 48 h; Potency, µM (titrated, usually from 46.2 µM), for the others: at the highest dose activity change, negative = growth inhibition, usual class: inhibitors; hit rate 15% among 420,000; also: potency is read from the fitted curve at half-maximal effect; nearly all actives have a fitted effect of over 55% in size
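Stably hTDP1-transfected Tdp1-null chicken DT40 cells were treated with library compounds minus camptothecin and grown for at least 48 hr at 37 °C, after which cellular ATP was quantified by luminescence.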
DT40 TDP1 CPT = qHTS for Inhibitors of human tyrosyl-DNA phosphodiesterase 1 (TDP1): qHTS in cells in presence of CPT; Potency, µM (top dose mostly 46.2 µM), without a hit: top-dose activity change, negative = growth inhibition, most hits filed as inhibitors; chicken DT40 Tdp1-/-;hTDP1 cells + 20 nM CPT, ATP luminescence, 48 h; hit rate 12% among 420,000; also: potency is read from the fitted curve at half-maximal effect; nearly all actives have a fitted effect of over 55% in size
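Chicken DT40 Tdp1-/- cells stably complemented with human TDP1 were seeded at 400 cells/well in medium containing 20 nM camptothecin, exposed to pin-transferred compounds, and grown at 37 °C for at least 48 hr. Viability was read as ATP luminescence.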
HT1080-NT tox = qHTS for induction of synthetic lethality in tumor cells producing 2HG: qHTS for the HT-1080-NT fibrosarcoma cell line; HT-1080-NT fibrosarcoma viability, CellTiter-Glo ATP luminescence, 48 h; Potency, µM (series often up to 46.1 µM), without a hit: at the top dose activity, negative = less viability, most hits filed as cytotoxic; hit rate 1.6% among 360,000; AID 686970, 2013;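 also: NT is the 2HG producing partner of a matched IDH1 knockdown line; potency is read from the fitted curve at half-maximal effect; 0% = DMSO-treated cells and -100% = media-only wells without cells; nearly all actives have a fitted effect of over 55% in size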
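Toxicity toward the 2HG-producing NT line was scored as %Activity, normalised to DMSO and no-cell wells, from CellTiter-Glo luminescence after 48 hours' treatment.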
* = called active by the depositor; ? = inconclusive; . = not tested or not shown; [ ] = another dose, or the depositor's remark. The full list was thinned out, with hits kept by preference. Unless noted, calls follow the shape of the dose curve; as a rule, active = well fitted curve in the direction sought with a large enough effect; inconclusive = small, poorly fitted or top-dose-only effect, or another doubt; inactive = no such curve, though single readings can be large; an effect the other way counts as inactive or inconclusive. Unless noted, % is scaled to controls: 0 for no effect and ±100 for the full control effect.

SMILES	12-LOX inh	HT1080 IDH1KD tx	IL1B secr inh	TDP1 cell noCPT	DT40 TDP1 CPT	HT1080-NT tox
O=C(Nc1cccc(-c2cn3ccccc3n2)c1)c1cc2ccccc2oc1=O	-11.7%	5.0%	-80.3*	3.66µM*	2.06µM*	8.4%
COc1ccc(C(=O)N2CCC3(CC2)CN(c2ccc(-c4ccccc4)cc2)C3)cc1	?	.	.	?	27.2%	.
COc1ccc(-c2cc3c(=O)n(CC(=O)NCCCN4CCC(N5CCCCC5)CC4)ncn3n2)cc1	-7.2%	-1.0%	-11.5	?	14.6µM*	-14.4%
CCC(=O)Nc1nc(-c2ccc3c(c2)CC(C)N3S(C)(=O)=O)cs1 (stereo unspecified)	12.2%	-10.6%	-15.6	16.4µM*	?	-9.8%
CCOc1ccc(N2C(=O)/C(=C\c3ccccc3OC)S(=O)(=O)C2c2cccc([N+](=O)[O-])c2)cc1 (stereo unspecified)	0.2%	0.9%	-6.9	16.4µM*	14.6µM*	9.2%
Cc1cc(NC(=O)CN(C)CCOc2ccccc2)ccc1Br	-22.7%	?	-51.7*	18.4µM*	18.4µM*	?
CCCCCCCCCC[n+]1ccc(/C=C/c2c[nH]c3ccccc23)c2ccccc21	.	.	.	2µM*	1.58µM*	.
COc1cccc(CNC(=O)COc2ccc(C(=O)c3ccccc3)cc2)c1	-14.3%	?	-19.9	16.4µM*	?	?
CN(C)CC(=O)N1CC(=O)N2[C@H](CO)[C@@H](c3ccc(Br)cc3)[C@H]2C1	-18.9%	.	.	.	.	.
COc1ccc(C(=O)N2c3ccccc3NC3=C(C(=O)CCC3)C2c2ccccc2OC)cc1 (stereo unspecified)	-23.8%	.	.	.	.	.
CCOc1ccc(NC(=S)NCc2ccc3[nH]c(C)cc3c2)cc1	10µM*	-10.8%	-13.6	-26.7%	-21.3%	-6.4%
Cn1cnc(S(=O)(=O)N2CCC[C@H](n3c(=O)n(C)c4cccnc43)C2)c1	32.4%	.	.	.	.	.
CCCC(C)NC(=O)CN(c1ccccc1)S(=O)(=O)N(C)C (stereo unspecified)	34.7%	.	.	.	.	.
CCOc1ccc(CNC(=O)c2cc3c(=O)n(C)c4ccccc4c3s2)cc1	-17.1%	.	.	2.59µM*	9.2µM*	.
COc1ccc(C(OCC(O)CN(C)C2CCCCC2)c2ccc(OC)cc2)cc1 (stereo unspecified)	-3.1%	?	-70.8*	?	16.4µM*	?
NS(=O)(=O)c1ccc(NC(=O)c2cc(-c3cccc4ccccc34)n[nH]2)cc1	16.7%	.	.	.	.	.
COc1ccc(-c2ocnc2C(=O)Nc2ccc3c(c2)OCCO3)cc1	-1.2%	.	.	.	.	.
COC(=O)CSc1cc(C(=O)c2nccn2C)c2ccccc2n1	?	-8.5%	0.0	-21.3%	-17.1%	-1.8%
COc1ccc(C(=O)N2[C@@H]3CC[C@H]2CC(NC(=O)c2cnc(C)cn2)C3)cc1F (stereo partly specified)	3.1%	.	.	.	.	.
CC(C)c1noc(-c2cn(C3CCCN(C(=O)c4cccs4)C3)nn2)n1 (stereo unspecified)	17.2%	.	.	.	.	.
Cc1cc(NC(=O)CCSc2ccccc2)ccc1Br	-31.4%	1.9%	-66.8*	-6.7%	7.1%	3.1%
O=C(COc1ccc([N+](=O)[O-])cc1)Nc1ccc(N2CCN(C(=O)c3ccco3)CC2)cc1	0.6%	10.2%	-9.9	5.8µM*	9.2µM*	-4.9%
Nc1n[nH]c2ccccc12	2.6%	-3.3%	5.1	7.8%	-7.0%	1.2%
Cc1ccc(-c2nc(-c3ccc(F)cc3)no2)cc1	-46.6%	.	.	.	.	.
CNc1cccc2c1C(=O)c1ccccc1C2=O	-0.9%	-0.8%	-52.4*	?	-22.9%	-1.4%
SMILES	12-LOX inh	HT1080 IDH1KD tx	IL1B secr inh	TDP1 cell noCPT	DT40 TDP1 CPT	HT1080-NT tox
Clc1ccc(-n2ncc3c(NCc4ccco4)ncnc32)cc1	?	?	0.0	14.6µM*	?	-14.1%
S=C1NCCc2ccc(Cl)cc2C1c1ccccc1 (stereo unspecified)	?	-24.2%	5.8	23.1µM*	?	-11.4%
Cc1ccc(S(=O)(=O)N2CCN(Cn3ncc4ccccc4c3=O)CC2)cc1	1.6%	.	.	.	.	.
COc1ccccc1N1CCN(C(=O)C2=CC(c3ccc(F)cc3)=NS(=O)(=O)N2C)CC1	-30.5%	.	.	.	.	.
O=C(Nc1ccc(Cl)cc1Cl)[C@@H]1CC=C[C@@H]2CCN(C3CCCCC3)C(=O)[C@@H]21	.	.	.	17.8µM*	15.8µM*	.
Cc1c(CCC(=O)N[C@@H](C)C(=O)O)c(=O)oc2cc3oc4c(c3cc12)CCCC4	0.8%	-8.2%	9.7	0.9%	2.6%	-6.8%
O=C(N/N=C/c1cccc2cccnc12)c1ccccc1O	0.0%	?	227.7	4.11µM*	5.17µM*	?
Cc1cccnc1C1=NOC(Cc2ccccc2)C(=O)N1CCOc1ccc(F)cc1 (stereo unspecified)	15.8%	2.6%	35.6	23.1µM*	16.4µM*	-10.8%
CCCCCCOC(=O)C(C#N)c1nc2ccccc2nc1N1CCN(CC)CC1 (stereo unspecified)	?	23.1µM*	?	20.6µM*	?	16.4µM*
CN(c1cccc(NC(=O)Nc2cccc(Cl)c2)c1)S(C)(=O)=O	?	-2.5%[9.24 µM]	-25.0	16.4µM*	?	-28.7%
CCCc1nn2c(=O)cc(CSc3ccccc3NC(=O)c3ccco3)nc2s1	24.9%	.	.	.	.	.
COc1ccc(CCCNC(=O)C2CCC(=O)N(CC3CCCCC3)C2)cc1 (stereo unspecified)	97.1%	-15.4%	-6.2	18.4µM*	16.4µM*	-5.7%
Cc1ccc(S(=O)(=O)N2CCCOC2CNC(=O)C(=O)NCCc2c[nH]c3ccccc23)cc1 (stereo unspecified)	7.4%	-16.4%	-59.7*	18.4µM*	14.6µM*	-14.2%
CCOC(=O)c1c(-c2ccc(OC)cc2)nc2nonc2c1N	-8.3%	4.1%	29.0	2.59µM*	?	-2.7%
NC(=S)Cc1ccc(Cl)cc1Cl	-141.4%	-17.5%	-3.3	4.8%	5.5%	-2.1%
